PubChem BioAssay AID1850 (Southern Research Specialized Biocontainment Screening …, 2009)
Out of some 310,000 compounds screened, about 1,000 (0.32%) were called active. These entries were drawn from the full list. Measured potencies and affinities stand elsewhere. Values without a mark were called inactive. The rule behind the calls is not given here.

Experiment: PhoP regulon inhibitors, Salmonella typhi PhoP promoter GFP reporter, confirmatory (AID 1850);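 note: 0% = induced wells with vehicle and 100% = uninduced wells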
Details: fluorescence, 4 h, at 50 µM, hits give high values

| Compound | inhibition [%] |
| --- | --- |
| NC(=S)NNC(=O)c1cccc(Br)c1 | -6.69 |
| Cc1ccc(-n2nc(C)c(C(C)(O)C(F)(F)F)c2N)cc1 (stereo not given) | 9.79 |
| O=C(NC(Cc1ccccc1)C(=O)O)/C(=C\c1ccccc1)NC(=O)c1ccc(Br)o1 (stereo not given) | -5.27 |
| COc1cccc(NC(=O)c2ccc(NC(=O)C(C)C)cc2)c1 | -3.48 |
| Cc1ccc(N2N=C(c3ccc(F)cc3)CC2c2ccco2)cc1 (stereo not given) | -33.1 |
| CC1CN(C(=O)COC(=O)c2ccc(N(C)C)cc2)CC(C)O1 (stereo not given) | 1.66 |
| COc1ccc(CC(=O)OCC(=O)N(C)C2CCS(=O)(=O)C2)cc1OC (stereo not given) | -0.6 |
| O=C(CSc1nc2ccccc2s1)NCc1cc([N+](=O)[O-])ccc1O | -40.6 |
| O=C(CSc1nc2ccccc2s1)N/N=C/c1ccccc1C(=O)O | 10.8 |
| Cc1nn(C)cc1/C=N/NC(=O)CSc1ccccn1 | 3.55 |
| O=C(CSc1ccccn1)N/N=C/c1ccccc1[N+](=O)[O-] | -6.71 |
| Cc1ccnn1CC(=O)N/N=C/c1c[nH]c2ccccc12 | 2.22 |
| O=C(CSc1ccccn1)N/N=C/c1cccc([N+](=O)[O-])c1 | 1.33 |
| COc1ccc(NC(=O)CN2C(=O)c3cccc4cccc2c34)cc1OC | -7.56 |
| O=C(Cn1cc(C(F)(F)F)cc(Cl)c1=O)NCc1ccc(Cl)cc1 | -1.19 |
| CCCCOC(=O)c1ccc(-c2ccc(/C=N/NC(=S)NCC)o2)cc1 | -7.32 |
| O=[N+]([O-])c1ccc(/C([O-])=C(/C(=S)NCc2ccco2)[n+]2ccccc2)cc1 | 13.8 |
| O=C(NC1CCN(Cc2ccccc2)CC1)C1CCN(S(=O)(=O)c2ccccc2)CC1 | 5.66 |
| Clc1ccc(-c2csc(N3CCc4ccccc4C3)n2)cc1 | 5.55 |
| CC(C)CN=CC1=C(O)c2ccccc2C1=O | 5.42 |
| CC(C)(C)CN1CCN(Cc2cc3ccccc3[nH]2)CC1CCO (stereo not given) | 2.46 |
| Cc1cc(C)n(C(=O)Cn2nc([N+](=O)[O-])cc2C)n1 | -5.88 |
| O=C1CSC(c2cccc([N+](=O)[O-])c2)N1c1ccccc1 (stereo not given) | 0.65 |
| Clc1ccccc1OCCCCN1CCCCC1 | -2.94 |
| CN1CCCC(CC2Oc3ccccc3Sc3ccccc32)C1 (stereo not given) | 11.3 |

| Compound | inhibition [%] |
| --- | --- |
| OCCC1CN(Cc2cccc3c2OCO3)CCN1C1CCCCC1 (stereo not given) | -4.26 |
| Cc1ccc(S(=O)(=O)N(C)C(=O)NC(=O)NS(=O)(=O)c2ccccc2)cc1 | -5.97 |
| CCC(/C=C1\Sc2ccc(OC)cc2N1CC)=C\c1sc2ccc(OC)cc2[n+]1CCCS(=O)(=O)[O-] | -7.82 |
| CCC(=O)/C=C1\Sc2ccc(OC)cc2N1CCO | -12.9 |
| COc1ccc(/C=N/Nc2nc(C)cc(-c3ccccc3)n2)cc1OC | -1.16 |
| COc1ccc(-c2ccc(=O)n(Cc3cccc(Cl)c3)n2)cc1 | -10.8 |
| COc1ccc(C)cc1N/C(N)=N/c1nc(C)cc(C)n1 | -5.2 |
| Cc1ccc(N/C(N)=N/c2nc(C)cc(C)n2)cc1 | -9.13 |
| CCC(=O)Nc1ccc(N/C(N)=N/c2nc(C)cc(C)n2)cc1 | -8.68 |
| Cc1cc(C)nc(/N=C(\N)Nc2cc([N+](=O)[O-])ccc2C)n1 | -1.74 |
| O=C(NCCF)C1Nc2ccc(OC(F)(F)F)cc2C2C=CCC12 (stereo not given) | 9.88 |
| C=CCN(C(=O)c1csnn1)C(C(=O)NCc1ccccc1)c1c(F)cccc1Cl (stereo not given) | -1.14 |
| CN(CC(=O)N1CCN(c2cccc(Cl)c2)CC1)S(=O)(=O)c1cccs1 | 2.82 |
| CCOC(=O)C(C)NC(=O)CCc1nnc2ccc(N3CCCCC3)nn12 (stereo not given) | 1.43 |
| CC(=O)c1c(C)[nH]c(C(=O)N2CCN(c3ccccn3)CC2)c1C | 2.98 |
| Nc1nnc(SCC(=O)OCC(=O)c2ccccc2Br)s1 | 1.19 |
| C#CCOCCOCCOCCNc1nc(N2CCN(C(=O)CCCCCCCCCCNC(=O)Cn3cc(CCCCCN)nn3)CC2)nc(N2CCN(C(=O)CCCCCCCCCCNC(=O)[C@H](CO)n3cc(CCCCCN)nn3)CC2)n1 | 16.5 |
| C#CCOCCOCCOCCNc1nc(N2CCOCC2)nc(N2CCN(C(=O)CCCCCCCCCCNC(=O)[C@@H]([C@H](C)CC)n3cc(CCCCCN)nn3)CC2)n1 | 2.64 |
| C#CCOCCOCCOCCNc1nc(N2CCN(C(=O)Cn3cc(CCCCN)nn3)CC2)nc(N2CCN(C(=O)[C@H]([C@@H](C)CC)n3cc(CCCN=C(N)N)nn3)CC2)n1 | 5.45 |
| C#CCOCCOCCOCCNc1nc(N2CCN(C(=O)CCCCCCCCCCNC(=O)Cn3cc(CCCCCN)nn3)CC2)nc(N2CCN(C(=O)CCCCCCCCCCNC(=O)Cn3cc(C[C@@H](C)O)nn3)CC2)n1 | -2.3 |
| C#CCOCCOCCOCCNc1nc(N2CCN(C(=O)CCCCCCCCCCNC(=O)Cn3cc(C[C@@H](C)O)nn3)CC2)nc(N2CCN(C(=O)CCCCCCCCCCNC(=O)[C@@H]([C@H](C)O)n3cc(C)nn3)CC2)n1 | -25.3 |
| C#CCOCCOCCOCCNc1nc(N2CCN(C(=O)CCCCCCCCCCNC(=O)[C@H](CCC(=O)O)n3cc(CCCCCN)nn3)CC2)nc(N2CCN(C(=O)CCCCCCCCCCNC(=O)[C@@H]([C@H](C)O)n3cc(C)nn3)CC2)n1 | -1.84 |
| C#CCOCCOCCOCCNc1nc(N2CCN(C(=O)Cn3cc(CCCN=C(N)N)nn3)CC2)nc(N2CCN(C(=O)[C@H]([C@@H](C)CC)n3cc(CCCCN)nn3)CC2)n1 | -18 |
| C#CCOCCOCCOCCNc1nc(N2CCN(C(=O)CCCCCCCCCCNC(=O)Cn3cc(C[C@@H](C)O)nn3)CC2)nc(N2CCN(C(=O)CCCCCCCCCCNC(=O)[C@@H](CCC(=O)O)n3cc(CCCCCN)nn3)CC2)n1 | -25.1 |
| CN(CC(=O)NCc1ccncc1)S(=O)(=O)c1ccc(F)cc1 | 9.34 |
